Whole data set: some 9,900 sequences, median “r (bound/input frequency ratio)” near 0.7, cut for the highest 2% near 6.5. Only a selection was taken, and the highest values are over-represented in it overall.
B1: ENSMUSG00000034801.154|Sos2|134:138;197:201;231:235 (ssRNA)
RNA: GGGAGUUCUACAGUCCGACGAUCGCUUCGAUAUCCGCAUGCUAUUGUUUGGUUUUUACAUCUAGGAGACUUAGGAAUAAUACCCACUGUUCUUAAACUCUUUGAGACCAUGUCUUAAAUGUCAGUAUUUGCUGCUGAAGACAAAAACGGAAAAUAGAAUGAAAUAAUAGAAUGCACACACAUUAUUAUUUUGUUAAAAUUAUAAACAGUUCUACAUAACCUGAUUAUAGAAGAAGGGCAACACAUCAUUAAGAUGUGCCUUUUGUUUUGCAGUCAUACGUGUUUAGCUAAUCAUUGUUUAGCUCUCUUGCGGUCGCACUAGUGUGGAAUUCUCGGGUGUCAAGG
B2: ENSMUSG00000028439.239|Fam219a|33:39;67:71;117:126;145:149 (ssRNA)
RNA: GGGAGUUCUACAGUCCGACGAUCGCUUCGAUAUCCGCAUGCUAUCACAGGAGUUUCUGCAAAAGACUAUGACAUCACACACACUGUGGUCUCACGAGGUACCUGGAGGUCAUACUGCACGGACAUGGGAAGUACGUGAAGAUUUAUUUCGGGAAAAGUGCACACACACAAGCUGUACUGGGUGUCAUCAUACCUGUUGCUUCUGCUGCUGGUCUGGUCUGAGGGAGGAAAGCUGAGGCUGUAGCUCAGUGAGAUGGUGGCUCUCCCAUGGCUGAAGACAAGUGCAAGCAGAGAGAGCCUCAGGCUCUUGCGGUCGCACUAGUGUGGAAUUCUCGGGUGUCAAGG
B3: ENSMUSG00000031028.61|Tub|157:169;187:191 (ssRNA)
RNA: GGGAGUUCUACAGUCCGACGAUCGCUUCGAUAUCCGCAUGCUAUCAGUCCCCUGCUGCAGUGGUGUUAUCACACCGGAAAGCCUCUUCACCUGGAGGUACAGAGGGAGAGGAAGCACAAGCCUGGCUGCUGUGGCUCAGCCAUCCACUCAGCCUACGAGUCAGAGACAGUGGGUGUCCCGGGAAGCAGGGGUACAGUGACACACACACAUACUACAGGGCACUCAAGCUCAUACUAGAAAAAGCUCUGGUGGUCAGCAGAAAGCACUCCCACUUCAAAAGGGCCCAUUAGGCCCAAAGGGGGUCUCUUGCGGUCGCACUAGUGUGGAAUUCUCGGGUGUCAAGG
B4: ENSMUSG00000032194.9|Kank2 (ssRNA)
RNA: GGGAGUUCUACAGUCCGACGAUCGCUUCGAUAUCCGCAUGCUAGAGUGAAUACAGGGAGGAGCCAGUGAGUCCCCCAGGACCCACCAGCCACAAGCCACGCAUCAAACCGUCCCUCCUCCAUCCCUCUGUCCCAUUCUGCCUCGGCAUUCCUCAGCCCCUGAACUUCCCUGAGGGAGCCCUGACAUCUACCAGGCUCAAGCUCCUGGAAGCCUUUCCCAGCACCCUGGGUUCAAAGCCAGAAAGCCAAGCUACAUUCUCCUCCCAGUUGGCACCAGUUGACAACGCCUUGGGUGUGGGUUUCUCUCUUGCGGUCGCACUAGUGUGGAAUUCUCGGGUGUCAAGG
B5: ENSMUSG00000061578.1396|Ksr2 (ssRNA)
RNA: GGGAGUUCUACAGUCCGACGAUCGCUUCGAUAUCCGCAUGCUAAAGUAUAUAUACCUAUAAAUGCUAUAUAUAUUAUAUAUGUGUAUAUACAUAAAGACUACUUCUUGUACAGCCCUCCACGGACCUCAGGCCCACUGUUUUCUCCAUGUCUGUCUGUACUGACUGUUGCAGAAUGAGCUGAUGUAUGAUCUUGAUUCUCCAUUUUCCUUCUGGACCACAUGUCUCUUCCUUUUCCUUUUUAGAUCUGUCUUGCUCUCUGUCUCUCUCACUCAUUGCCAACAUGUUGCUGGGAAAGAAUAUUUCUCUUGCGGUCGCACUAGUGUGGAAUUCUCGGGUGUCAAGG
B6: ENSMUSG00000043670.80|Diras1|67:72 (ssRNA)
RNA: GGGAGUUCUACAGUCCGACGAUCGCUUCGAUAUCCGCAUGCUACUGGCUAAGGAACUGCUCAUCCCAGUCAGGCCCAGAGAGGUUACCUUGCCUCUCCAUCUCUGUCCCACACACCCCAGCCAUGCCCACUGUCCCUGUCCCUCACAUUCUAUCACUGUGACCUCUGGGGAGUGCCCAUUGACCUCAUCUUCCUUCACUAAUAUCUUAUUUCUUUCACCUGAUCCUGUCCUUUCCCCGUGACCUCUGACCUGUGGCCUUCCCUGGGUCCAGAACACCCCUGUCCUCUCCUGUCUGCACACCAGCUCUUGCGGUCGCACUAGUGUGGAAUUCUCGGGUGUCAAGG
B7: ENSMUSG00000090935.729|Synj2bp (ssRNA)
RNA: GGGAGUUCUACAGUCCGACGAUCGCUUCGAUAUCCGCAUGCUAAUCAACCUCCAGUAACAUAUGUGGUUAGUAAGUGCUUCAGCUUGUGUAGCCAUUAAUAACCAAGUCAUAGGAUUGUGAAUCUAAAAUACUCCUGGGUAAAAUUUGUAUUAGAAUGGAAAAAAAAAUGAGGGUCAGAAAGGUGAGCUAACUUCAAGUUAGAUACUCCCCUCUAUUUUGGUCUCAAAUUUGUUUUAGUGUGUCCACAACAUGAAAACAUACAAAAACUAUAUUUUAAAAAUCAGUUUACUUUCAUCUUUUCUCUCUUGCGGUCGCACUAGUGUGGAAUUCUCGGGUGUCAAGG
B8: ENSMUSG00000022095.164|Fam160b2|44:48 (ssRNA)
RNA: GGGAGUUCUACAGUCCGACGAUCGCUUCGAUAUCCGCAUGCUAGGCUAGGCCGAGACACAAGCAGAUAGCUCUGGCAUUGUUCUUCCAUACUCCUCCAUGGCUGGGGCUGCUACCUCACCCGGCCUGAAUCUGUCUCAACCUGCAAGAGCACUCGGGCGGCGCCAGGCAUUACCUCACAACAGGCCUGCAGUUGUUGGCUUCCCUCCUGGGCAAGGAGGAGCAGGCCAGAGCCCCUUUUGCUUCCUUUUCCUGCCCAUGCCACCUCUCGAAGCCGGGCACAGGUUGCCAGGAGGUGACAUGAACUCUUGCGGUCGCACUAGUGUGGAAUUCUCGGGUGUCAAGG
B9: ENSMUSG00000004113.278|Cacna1b|87:91;151:155;229:260 (ssRNA)
RNA: GGGAGUUCUACAGUCCGACGAUCGCUUCGAUAUCCGCAUGCUAAAGUCAGGCCCCUGGCUUAGCACUAGAAAAAAUAAAACCUCAUGGCUGCUUUGCAAAGGGAAAACCCAUGCUCAGGAAGGUGUUCACACACCACAGAUAGCUGGGAGGCCACGAGAGAAAGGUUGCACACAGACAGGCAGGCACUCCUUGCACACGUCUCUCUGUUUUGAAACUUCUGAUGACUUCUUGGUGGCUUGUUGUCUUCUACCCCAUGUUUCUCACAGGAUCACACACACACACACACACACACACACACACACCUCUUGCGGUCGCACUAGUGUGGAAUUCUCGGGUGUCAAGG
B10: ENSMUSG00000022095.189|Fam160b2 (ssRNA)
RNA: GGGAGUUCUACAGUCCGACGAUCGCUUCGAUAUCCGCAUGCUAGUUGGCUUCCCUCCUGGGCAAGGAGGAGCAGGCCAGAGCCCCUUUUGCUUCCUUUUCCUGCCCAUGCCACCUCUCGAAGCCGGGCACAGGUUGCCAGGAGGUGACAUGAAAGAGGAGGAAACUCCAUGACCUCUACAUCCCCCGCAGUCCUCCCAGCGGGGGAGGACUUCUCUGCUGCUCCGAAGAACAUCAUGCACUCCUGUGUGUGUGUGUGAGUGUGUGUGUGUGUGUGUGUGUGUGUGUGUGUGUAUGUGUGUGUACUCUUGCGGUCGCACUAGUGUGGAAUUCUCGGGUGUCAAGG
B11: ENSMUSG00000022095.188|Fam160b2 (ssRNA)
RNA: GGGAGUUCUACAGUCCGACGAUCGCUUCGAUAUCCGCAUGCUAGCAGUUGUUGGCUUCCCUCCUGGGCAAGGAGGAGCAGGCCAGAGCCCCUUUUGCUUCCUUUUCCUGCCCAUGCCACCUCUCGAAGCCGGGCACAGGUUGCCAGGAGGUGACAUGAAAGAGGAGGAAACUCCAUGACCUCUACAUCCCCCGCAGUCCUCCCAGCGGGGGAGGACUUCUCUGCUGCUCCGAAGAACAUCAUGCACUCCUGUGUGUGUGUGUGAGUGUGUGUGUGUGUGUGUGUGUGUGUGUGUGUGUAUGUGCUCUUGCGGUCGCACUAGUGUGGAAUUCUCGGGUGUCAAGG
B12: ENSMUSG00000022095.187|Fam160b2 (ssRNA)
RNA: GGGAGUUCUACAGUCCGACGAUCGCUUCGAUAUCCGCAUGCUAAGGCCUGCAGUUGUUGGCUUCCCUCCUGGGCAAGGAGGAGCAGGCCAGAGCCCCUUUUGCUUCCUUUUCCUGCCCAUGCCACCUCUCGAAGCCGGGCACAGGUUGCCAGGAGGUGACAUGAAAGAGGAGGAAACUCCAUGACCUCUACAUCCCCCGCAGUCCUCCCAGCGGGGGAGGACUUCUCUGCUGCUCCGAAGAACAUCAUGCACUCCUGUGUGUGUGUGUGAGUGUGUGUGUGUGUGUGUGUGUGUGUGUGUGUGCUCUUGCGGUCGCACUAGUGUGGAAUUCUCGGGUGUCAAGG
B13: ENSMUSG00000061578.732|Ksr2 (ssRNA)
RNA: GGGAGUUCUACAGUCCGACGAUCGCUUCGAUAUCCGCAUGCUAGGGGUCAUUGUUCAAUCCUGUAUCAAGACCUUGGAGUUGUCUAAGGCUGUGGGUUUUAAAUACCUGCUGCAGGCCUCCCAUCUCUGGCUCUUUGUUUCCACUCUGGCCCAAGUUUGAGUCUCCAUAUGGGCCCUUCCUGUCCUCAUGCCCUGCCUGUCUUCAUUCCACCCAUCCACCCUCCUAAGGAUUGGUCUUGUUCCGAGAGUGAUCCUGGUAACGCCAAGCCUCCCUCUGCCCCUGUGUUGGCUUCUGUGACGGACCUCUUGCGGUCGCACUAGUGUGGAAUUCUCGGGUGUCAAGG

These binders were tested against TDP-43 (Homo sapiens, UniProt Q13148 1-414) (assay: RNA Bind-n-Seq with designed 260-mer pool; 25 mM Tris-HCl, 150 mM KCl, 3 mM MgCl2, BSA (printed 500 mg/mL), 20 units/mL SUPERase IN; pH not stated; 500 nM RNA pool, 1 h, 4 C; TDP-43 5, 50, 500 nM; high values mean tight binding). Conditions: protein: recombinant; tags: SBP (GST cleaved off with PreScission; pGEX-GST-SBP).
Sequence of TDP-43 (Q13148 whole entry): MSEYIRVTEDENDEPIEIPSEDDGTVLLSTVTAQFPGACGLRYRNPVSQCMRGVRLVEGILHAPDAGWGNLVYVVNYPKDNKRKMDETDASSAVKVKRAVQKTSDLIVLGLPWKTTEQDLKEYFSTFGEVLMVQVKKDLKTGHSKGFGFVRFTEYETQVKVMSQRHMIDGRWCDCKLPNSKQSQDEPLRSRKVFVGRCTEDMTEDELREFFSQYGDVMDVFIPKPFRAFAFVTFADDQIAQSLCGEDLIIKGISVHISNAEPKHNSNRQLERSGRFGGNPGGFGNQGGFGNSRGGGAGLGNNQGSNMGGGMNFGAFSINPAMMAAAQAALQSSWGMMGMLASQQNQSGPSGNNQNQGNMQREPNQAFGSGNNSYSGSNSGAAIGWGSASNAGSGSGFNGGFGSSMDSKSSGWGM
Procedure, shortened: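 Recombinant SBP-tagged TDP-43 at 5, 50 or 500 nM was captured on streptavidin beads, then incubated 1 h at 4 °C with 500 nM of an in vitro-transcribed 260-nt 3′ UTR oligo pool in 25 mM Tris-HCl, 150 mM KCl, 3 mM MgCl2, BSA and SUPERase IN. Bound RNA was washed, eluted with biotin, reverse transcribed, PCR-amplified and sequenced. Binding is R, each oligo's mapped-read-normalized abundance in the bound sample divided by its abundance in input. Duplicates used two independent protein batches.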
With B1 the binding signal was 0.018 R (bound/input frequency ratio).
For B2, the binding signal was 1.35 R (bound/input frequency ratio).
In the case of B3, the binding signal is reported as 0.59 R (bound/input frequency ratio).
B4 was tested, and the binding signal was 1.04 R (bound/input frequency ratio).
For B5, the binding signal was 0.176 R (bound/input frequency ratio).
With B6 the binding signal was 2.36 R (bound/input frequency ratio).
B7 was tested, and the binding signal was 0.0597 R (bound/input frequency ratio).
B8 was tested, and the binding signal was 0.529 R (bound/input frequency ratio).
B9 was tested, and the binding signal was 1.82 R (bound/input frequency ratio).
For B10, the binding signal was 5.45 R (bound/input frequency ratio).
With B11 the binding signal was 7.09 R (bound/input frequency ratio).
With B12 the binding signal was 6.28 R (bound/input frequency ratio).
B13 was tested, and the binding signal was 1.54 R (bound/input frequency ratio).

— publication PMC12864922, “TDP-43 directly inhibits mRNA accumulation in neurites through modulation of mRNA stability”
